Screening data from PubChem BioAssay.
PfHsp40 rescue: compounds rescuing yeast from Plasmodium falciparum HSP40 toxicity. S. cerevisiae expressing PfHsp40, growth rescue, ATP luminescence. growth rescue, % at 12.5 µM. 340,000 tested, 0.68% active. AID 504582; in the data active = growth rescue above about 28%, passing the limit was not always enough; inconclusive = no clear call, values can overlap the other calls;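 note: yeast W303a lacking pdr1 and pdr3 grown in galactose medium; growth measured after three days at 30 °C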
BJeLR viability: kills HRASV12-expressing BJeLR cells. AID 1554. BJeLR (HRASV12) viability, CellTiter-Glo ATP luminescence, 48 h. inhibition, % (concentration not given with the values). 300,000 tested, 0.17% active; in the data active = inhibition above about 50%; inconclusive = no clear call, values can overlap the other calls
CCHFV vOTU inh: blocks the CCHF virus ovarian tumor domain protease | CCHFV vOTU protease, Pep-AMC fluorescence | inhibition, % at 11.5 µM | 370,000 tested, 0.55% active; in the data active = inhibition above about 30%; note: 0% = vehicle wells with enzyme and 100% = no enzyme wells
PrPC surface inh: cell surface PrPC inhibition, primary TR-FRET screen; inhibition, % at 13.8 µM; 370,000 tested, 0.43% active; TR-FRET read-out; P04156; in the data active = inhibition above about 24%; note: 0% = median of the test wells and 100% = reference compound wells
PrP UTR inh: inhibition of PrP 5' UTR reporter expression; inhibition, % (no concentration beside the values); cell-based PrP 5' UTR mRNA reporter, plate reader; AID 488862; 340,000 tested, 0.35% active; in the data active = inhibition above about 52%; note: 0 = median of the neutral control wells
Y pestis TopoI: blocks Yersinia pestis topoisomerase I activity; Y. pestis Topo-I cleavage product accumulation, plate reader; activity, % at 10 µM; 360,000 tested, 0.064% active; in the data active = activity above about 50%, passing the limit was not always enough; inconclusive = no clear call, values can overlap the other calls
PrP 5UTR single: prion 5' UTR mRNA inhibition, cherry-pick retest; shares compounds with PrP UTR inh; cell-based prion protein 5' UTR reporter, plate reader; inhibition, % at 2.5 µM; 1,100 tested, 48% active; in the data active = inhibition above about 54%; inconclusive = no clear call, values can overlap the other calls
Active calls of the source: *; ? = inconclusive; / = no result shown. An excerpt weighted towards active compounds, which were near 2% of everything screened.

SMILES | PfHsp40 rescue | BJeLR viability | CCHFV vOTU inh | PrPC surface inh | PrP UTR inh | Y pestis TopoI | PrP 5UTR single
O=C(Nc1nncs1)c1cc2c(s1)CCC2 | -0.5 | 12.0 | -0.4 | 3.2 | -3.5 | 0.9 | /
COC(=O)c1cccc(OCCCN2CCC(C(O)(c3ccccc3)c3ccccc3)CC2)c1 | / | / | 19.8 | -23.2 | / | / | /
CCCCN1CC(COc2ccc(OC)cc2)OCCS1(=O)=O (stereo not drawn) | / | / | 4.0 | 2.1 | / | / | /
CC(C)NC(=O)CSc1nc(Cc2ccccc2)nc2ccccc12 | -0.4 | -1.5 | 11.9 | 13.1 | -14.4 | 0.0 | /
COc1ccc(OCC(O)Cn2cnc(-c3ccc(Br)cc3)c2)cc1 (stereo not drawn) | 4.7 | 13.4 | 4.9 | -3.3 | -20.3 | 33.0 | /
COc1cc(C2C3=C(Nc4ncnn42)c2ccccc2CC3)cc(OC)c1OC (stereo not drawn) | -0.1 | 37.8 | 6.4 | -7.0 | 61.7* | 20.3 | 85.6*
Cc1ccc(O)c(C(C)c2c[nH]c3ccccc23)c1 (stereo not drawn) | / | / | 6.2 | -5.7 | / | / | /
CCc1ccc(-c2cc(C(=O)Nn3cnnc3)c3ccccc3n2)cc1 | -1.3 | 15.2 | -3.5 | 4.0 | 69.6* | 1.7 | 61.2*
CN(C)CCNc1ccc2ncn3c4ccc(O)cc4c(=O)c1c23 | -0.1 | / | 15.3 | -17.8 | 93.1* | -41.6 | 59.7*
Cc1ccc(F)c(S(=O)(=O)NC(=O)C2(C)CCN2C(=O)C2(c3ccc(Cl)cc3)CCC2)c1 (stereo not drawn) | / | / | 12.4 | 0.9 | / | 2.3 | /
O=C(CSc1ncn[nH]1)Nc1ncc(C(F)(F)F)cc1Cl | -0.9 | -2.3 | 8.6 | 0.8 | 74.8* | 7.6 | -11.4
O=C(CCCC(=O)N/N=C\c1ccccn1)N/N=C\c1ccccn1 | 0.5 | 4.6 | -9.1 | -1.5 | -8.3 | 3.1 | /
CCOc1ccc(C(=O)C(c2ccccc2)N2CCOCC2)cc1 (stereo not drawn) | -0.5 | 9.0 | -6.2 | 1.1 | 81.7* | 1.1 | -0.9
COC(=O)c1cc(S(=O)(=O)N2CCN(c3cccc(C(F)(F)F)c3)CC2)cn1C | / | / | 4.7 | -3.5 | / | / | /
COc1cc(/C=N/n2nnnc2N)ccc1OC(C)=O | -0.2 | 10.7 | -6.7 | -3.9 | -7.3 | 1.5 | /
Cc1nccn1CCCNCc1c(C(=O)N2CCCCCCC2)nc2ccc(Cl)cn12 | 0.2 | 2.1 | 5.2 | -9.4 | 84.0* | -2.1 | -13.1
O=C(N[C@H](Cc1ccccc1)C(=O)N1CCCN(Cc2ccccc2F)CC1)[C@H]1O[C@@H](n2ccc(=O)[nH]c2=O)[C@H](O)[C@@H]1O | / | / | 4.8 | 6.7 | / | / | /
Cc1ccc(NC(=O)CSc2nnc(-c3ccccc3F)n2-c2ccccc2)c(C)c1 | / | / | 9.2 | 1.2 | / | / | /
O=S1(=O)N[C@@H](Cc2ccccc2)COc2cccc(N3CCCC3)c21 | / | / | 22.4 | 7.0 | / | / | /
Cc1nn(-c2ccccc2)c2c1CC(=O)Nc1ccccc1-2 | 0.2 | / | 1.6 | 12.4 | 64.4* | 0.5 | 80.0*
Cc1cccc(NC(=S)N/N=C/C(C)c2ccccc2)c1C (stereo not drawn) | -0.5 | -13.0 | 6.0 | 3.7 | 58.6* | -5.7 | -21.7
Cc1nc(-c2ccc(NC(=O)c3ccco3)cc2)cs1 | -2.6 | 16.8 | 1.4 | 1.9 | 78.5* | 0.0 | 77.1*
COc1ccc(C(=O)C2(C(=O)NCCO)CC(c3ccccn3)=NO2)cc1 (stereo not drawn) | / | / | -2.6 | 4.7 | / | / | /
COc1ccc(OC)c(-c2nnc3n2N=C(c2ccc(OC)c(OC)c2)CS3)c1 | -0.6 | / | 18.1 | 23.7 | 56.5* | 15.5 | 82.8*
COc1ccc(C(O)P(=O)(Oc2ccccc2)Oc2ccccc2)cc1 (stereo not drawn) | -0.7 | -8.9 | -0.2 | 2.5 | 3.6 | 6.6 | /
SMILES | PfHsp40 rescue | BJeLR viability | CCHFV vOTU inh | PrPC surface inh | PrP UTR inh | Y pestis TopoI | PrP 5UTR single
CCC(C)CNC(=O)CN1C(=O)C2CCCCN2C(=O)c2ccccc21 (stereo not drawn) | / | / | -6.9 | -6.1 | / | / | /
CCCc1ccc(-c2ccc(F)c(N)c2)nc1 | 0.8 | 4.9 | -12.2 | -2.9 | 59.1* | 5.8 | ?
COc1ccc(/C=C2\SC(=O)N(CCCC(=O)Nc3cc(Cl)ccc3C(=O)O)C2=O)cc1 | 5.5 | / | -7.8 | -6.0 | 91.7* | 12.5 | 83.1*
CC(C)c1ccc(-c2nc3ccccc3s2)cc1 | 1.3 | 15.2 | -13.3 | 6.5 | 84.8* | 2.2 | 85.0*
COCc1nnc(NS(=O)(=O)c2ccc(OC)cc2)s1 | -0.2 | / | 6.9 | -1.1 | 61.7* | 3.8 | -22.3
Cc1ccc2nc(-c3ccc4c(c3)OCCO4)cn2c1 | 4.0 | 18.6 | -45.6 | 12.7 | 88.9* | 0.5 | 78.9*
COc1ccc(N[C@@H]2CCN3C(=O)c4ccccc4[C@@H]3C[C@H]2O)cc1 | 12.4 | / | 14.0 | 7.4 | -1.6 | 1.4 | /
O=C(NC1CCCCN(Cc2cccc(C(F)(F)F)c2)C1=O)c1cccc(C(F)(F)F)c1 (stereo not drawn) | / | / | 19.2 | -4.2 | / | / | /
CC12CCC(O)CC1CCC1C2CCC2(C)C(C3=CC(=O)OC3)CCC12O (stereo not drawn) | -0.2 | / | -12.1 | -2.8 | 79.1* | 5.6 | 81.9*
CCOC(=O)c1ccc(NC(=O)COc2ccccc2CNCCO)cc1 | -0.7 | / | -4.7 | -7.8 | 74.0* | 3.0 | 1.8
CCOC1=C2[C@H](c3ccccc3)N(S(=O)(=O)c3ccc(C)cc3)[C@H](C(C)C)[C@H]2C(C#N)(C#N)C(C#N)(C#N)C1 | / | / | 18.7 | 6.7 | / | / | /
Cc1nc2c(-c3ccc(Cl)cc3)cnn2c(N)c1-c1ccc(F)cc1 | 1.0 | -3.4 | 3.6 | 2.9 | 56.4* | -5.0 | 5.1
CCNC(=S)NNC(=O)c1cc(-c2ccc(OCC)cc2)nc2ccccc12 | -0.6 | 54.4* | 4.1 | -1.2 | 58.4* | -0.5 | 26.6
Cc1ccc(-n2c(-c3nn(C)cc3Cl)n[nH]c2=S)cc1 | 0.1 | -3.5 | 1.0 | 11.8 | -15.9 | -2.6 | /
Cc1ccoc1C(=O)Nc1ccc(CC(=O)O)cc1 | -0.2 | 5.5 | 4.6 | -4.8 | 63.6* | -7.4 | 53.5*
COc1c(C)cc(C(=O)C2CCCN(C(=O)c3ccc4[nH]ccc4c3)C2)cc1C (stereo not drawn) | 0.5 | -1.1 | 4.9 | -3.1 | 77.9* | 10.8 | -0.3
Cc1ccc(C(=O)CSc2nc(C(C)C)nc3ccccc23)cc1 | -2.3 | 14.4 | -3.3 | 8.5 | -14.7 | 19.6 | /
COc1ccc(C2C3=C(Nc4ncnn42)c2ccccc2CCC3)cc1 (stereo not drawn) | -1.0 | -2.7 | -9.9 | 6.5 | -3.9 | 0.3 | /
Cc1cc(NC(=O)CSc2nc(-c3ccco3)cc(C(F)(F)F)n2)no1 | -1.2 | 34.8 | 9.7 | 10.8 | 66.9* | -0.8 | 89.8*
O=C(NC1CCCC1)[C@@H]1CCCN1C(=O)[C@@H](NC(=O)N1CCOCC1)C1CCCCC1 | / | / | -6.8 | -8.8 | / | / | /
CCC(C)(C)n1nnnc1C(c1cccs1)N1CCCCC1 (stereo not drawn) | -0.8 | 8.4 | 7.9 | -0.7 | 51.5* | -0.6 | -5.0
O=C(CSCc1nc2ccccc2[nH]1)Nc1ccccc1 | 0.0 | 3.6 | -4.4 | -1.6 | 78.3* | -4.5 | -4.6
